Experimental data published in PubChem BioAssay (NCATS).
Results filed as inconclusive are left out. Values without a mark were called inactive. The source made the active and inactive calls. Calls come from the whole dose curve.

Molecular target: Thyroid hormone receptor beta (Homo sapiens) (UniProt P10828)
Assay: qHTS assay for small molecule agonists of thyroid hormone receptor beta signaling (AID 588545)
Details: TR-UAS-bla GripTite HEK 293, beta-lactamase ratio, agonist mode, 18 h; series mostly up to 76.7 µM; activation: at the top concentration
Text: NIH Chemical Genomics Center [NCGC]
U.S. Environmental Protection Agency [EPA]
National Institutes of Environmental Health Sciences [NIEHS]
National Toxicology Program [NTP]
Thyroid hormone receptor (TR) belongs to nuclear hormone receptor superfamily. There are two subtypes for TR: TR-alpha and TR-beta. TR-beta plays a major role in regulating plasma cholesterol levels and it mediates the biological activities of thyroid hormone. Screening environmental chemicals on TR-beta signaling will provide important information for the mechanism of compound action.
NCGC Assay Protocol Summary
Using a beta-lactamase reporter-gene under control of the TR response element, a cell-based assay [GeneBLAzer TR-UAS-bla-GripTite assay developed by Invitrogen] was used to measure TR-beta signaling in agonist mode. TR-UAS-bla-GripTite HEK 293 cells were used with assay medium containing 2% charcoal/dextran FBS, 0.1 mM NEAA and 1 mM sodium pyruvate. The assay was performed in clear bottom black Greiner 1536-well plates. T3 was used as a positive control in the screen. Library compounds were measured for their ability to stimulate the reporter gene activity. Compounds were screened in a titration series in 1536-well format. The fluorescence intensity (405 nm excitation, 460/530 nm emission) was measured using an EnVision plate reader. Data was normalized relative to T3 control (10 nM, 100%), and DMSO only wells (basal, 0%). Concentration-response titration points for each compound were fitted to the Hill equation yielding concentrations of half-maximal stimulation (EC50) and maximal response (efficacy) values.
qHTS protocol for TR-beta beta-lactamase assay in agonist mode
[Step] [Parameter] [Value] [Description]
1. Reagent; 6 uL; 2500 cells/well
2. Incubation; 37 C for 4 hrs
- Dose response; start 3.8 uM, 1:3 dilutions, duplicates in first column
- Two columns of each 10 and 0.4 nM (finals) concentrations.
5. Incubation; 37 C for 18 hrs
6. Detection reagent; 1 uL of CCF4-dye
7. Incubation; RT for 2 hrs
8. Detection; Fluorescence; Envision plate reader

Thyroid hormone receptor beta (Homo sapiens), sequence (P10828 whole entry, looked up): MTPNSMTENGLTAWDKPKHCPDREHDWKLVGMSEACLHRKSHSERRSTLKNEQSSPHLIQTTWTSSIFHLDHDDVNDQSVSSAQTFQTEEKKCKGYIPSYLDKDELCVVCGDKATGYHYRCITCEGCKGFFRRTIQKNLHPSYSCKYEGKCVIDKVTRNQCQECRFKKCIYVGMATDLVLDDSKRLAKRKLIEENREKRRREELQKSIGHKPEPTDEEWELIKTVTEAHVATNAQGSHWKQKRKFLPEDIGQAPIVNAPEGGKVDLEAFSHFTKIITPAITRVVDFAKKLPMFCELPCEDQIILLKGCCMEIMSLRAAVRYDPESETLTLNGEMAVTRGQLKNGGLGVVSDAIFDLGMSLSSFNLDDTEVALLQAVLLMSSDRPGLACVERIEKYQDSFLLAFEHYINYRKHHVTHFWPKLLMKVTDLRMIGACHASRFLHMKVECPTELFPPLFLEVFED

Q: How did the Potency turn out when `COc1cc(-c2ccc(N)c(OC)c2)ccc1N` was run?
A: inactive

Q: Which Potency does the source give for `c1ccc(NNc2ccccc2)cc1` here?
A: inactive

Q: How did the “activation” value turn out when `Oc1cc(Cl)cc(Cl)c1` was run?
A: -14.3%

Q: For `N#CCBr`, which “activation” value is on record?
A: -38.8%

Q: For `C=CCBr`, which “activation” value is on record?
A: -21.5%

Q: Which “activation” value does the source give for `Nc1c(Br)cc([N+](=O)[O-])cc1[N+](=O)[O-]` here?
A: -7.23%

Q: How did the “activation” value turn out when `CCCCCC[N+](=O)[O-]` was run?
A: -6.09%

Q: `C=CC#N` was tested. Which “activation” value did it give?
A: -18.4%

Q: Which “activation” value does the source give for `CN(C)c1ccccc1` here?
A: -16.1%

Q: For `c1ccc(Nc2ccc(Nc3ccccc3)cc2)cc1`, which “activation” value is on record?
A: -30.1%

Q: For `CC(C)(C)OOC(=O)c1ccccc1`, which Potency is on record?
A: inactive

Q: `CC(C)(Cl)Cl` was tested. Which “activation” value did it give?
A: -3.45%

Q: How did the “activation” value turn out when `CCCCC(=O)Cl` was run?
A: -0.363%

Q: Which Potency does the source give for `CN1CSC(=S)N(C)C1` here?
A: inactive

Q: With `O=NN1CCCCC1` as the compound, how does the “activation” value read?
A: -19%

Q: How did the Potency turn out when `Cc1cc(N=Nc2ccccc2C)ccc1N` was run?
A: inactive

Q: Which “activation” value does the source give for `ClC(Cl)Br` here?
A: -0.0827%

Q: For `CCN(CC)N=O`, which “activation” value is on record?
A: -28%

Q: `O=[N+]([O-])c1ccc(Cl)c(Cl)c1Cl` was tested. Which “activation” value did it give?
A: -16.7%

Q: `CCCCOCC1CO1` (stereo not given) was tested. Which “activation” value did it give?
A: 4.13%

Q: For `COC(=O)Nc1cccc(OC(=O)Nc2cccc(C)c2)c1`, which “activation” value is on record?
A: -12.7%

Q: With `N#CC(O)c1ccccc1` (stereo not given) as the compound, how does the “activation” value read?
A: -7.45%

Q: For `O=C(O)c1cccc(Cl)c1`, which “activation” value is on record?
A: -7.27%

Q: How did the “activation” value turn out when `Oc1cccc(Cl)c1` was run?
A: -7.98%

Q: `Cl/C=C\Cl` was tested. Which “activation” value did it give?
A: -10.5%

Q: How did the “activation” value turn out when `CCNCC` was run?
A: -3.1%

Q: With `ClC(Cl)(Cl)C(Cl)(Cl)Cl` as the compound, how does the “activation” value read?
A: -15.2%

Q: With `Nc1cc(Cl)cc(C(=O)O)c1Cl` as the compound, how does the “activation” value read?
A: -1.3%

Q: How did the Potency turn out when `CCOP(=S)(OCC)Oc1nc(Cl)c(Cl)cc1Cl` was run?
A: inactive

Q: For `CN(C)c1ccc(N(C)C)cc1`, which “activation” value is on record?
A: -1.99%

Q: How did the “activation” value turn out when `COC(=O)Nc1nc2ccccc2[nH]1` was run?
A: -4.43%

Q: For `Cc1ccc2c(c1N)C(=O)c1ccccc1C2=O`, which Potency is on record?
A: inactive

Q: How did the “activation” value turn out when `Cc1ccc2c(C)cccc2c1` was run?
A: -25.9%

Q: For `C=CC(=O)OCC(C)C`, which “activation” value is on record?
A: -22.8%

Q: With `C/C=C/C=O` as the compound, how does the “activation” value read?
A: -11.4%

Q: With `C=CC(=O)OCC(CC)CCCC` (stereo not given) as the compound, how does the Potency read?
A: inactive

Q: Which “activation” value does the source give for `Oc1c(Cl)cccc1Cl` here?
A: -1.96%

Q: How did the “activation” value turn out when `CCC[N+](=O)[O-]` was run?
A: -4.31%

Q: Which “activation” value does the source give for `BrC(Br)Br` here?
A: 7.78%

Q: `CC(C)[C@]12CC(=O)[C@H](C)[C@H]1C2` was tested. Which Potency did it give?
A: inactive
